Laboratory results from PubChem BioAssay (NCI).
The panel holds about 83,000 compounds, 20% with a hit somewhere; the sample as a whole holds those more often.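 Testing used 96-well plates and a 48-hour single-concentration exposure. Example: -40 means 40% of the starting cells died.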 Activity calls are given as the source filed them. Rule for the calls: active = growth percent below 10; inactive = the rest.

System: T-47D breast
Assay: NCI-60 one-dose screen, 48 h (100 = growth as untreated, 0 = no growth, -100 = all killed)
Details: 10 µM unless noted

SMILES | growth
Cc1c(C(=O)C(SC(=S)N2CCOCC2)SC(=S)N2CCOCC2)nnn1-c1ccc([N+](=O)[O-])cc1 | 92.3% (inactive)
CC(=O)Cc1nsc(NC(=O)c2cc(-c3cc(Cl)ccc3Cl)oc2C)n1 | 87.6% (inactive)
COc1cc2ncnc(Nc3ccc(S(=O)(=O)Nc4cc(C)on4)cc3)c2cc1OCCCN1CCOCC1 | 84.4% (inactive)
O=C(c1ccc(F)cc1)C1CCN(CCn2c(=O)[nH]c3ccccc3c2=O)CC1 | 102% (inactive)
C=CCNc1ccc2c3c(cccc13)C(=O)N(CC=C)C2=O | 83% (inactive)
COC(CCP(=O)(c1ccccc1)c1ccccc1)(C(=O)c1ccccc1)c1ccccc1 (stereo unspecified) | 47.6% (inactive)
COc1cc2c(c(OC)c1OC)C(=O)CC(c1cccc(C(=O)Nc3ccc(Br)cc3)c1)O2 (stereo unspecified) | 20.3% (inactive)
COc1cc(-c2ccc(-c3ccc(C(=N)N)s3)s2)cc(OC)c1OC | 39.3% (inactive)
[2H]C([2H])([2H])Oc1ccc(/C=C/C(=O)/C=C(/C=C/c2ccc(OC([2H])([2H])[2H])c(OC([2H])([2H])[2H])c2OC([2H])([2H])[2H])OB(F)F)c(OC([2H])([2H])[2H])c1OC([2H])([2H])[2H] | 51.7% (inactive)
O=C(O)c1nn(-c2ccc(Cl)cc2)nc1N1CCCC1 | 94.4% (inactive)
COCCn1cc(-c2nc(-c3cc4cccnc4n3C)cs2)c2cc(OC)ccc21 | -15.9% (active)
CCOc1cc(\C=N/N=C(N)/C(N)=N\N=C/c2ccc(O)c(OCC)c2)ccc1O | 47.4% (inactive)
CC(C)=CCC[C@](C)(O)C1CC[C@]2(C)[C@@H]1CC[C@@H]1[C@@]3(C)CC/C(=N\OCCC#N)C(C)(C)[C@@H]3CC[C@]12C (stereo partly specified) | 52.6% (inactive)
CCCc1cc(CCC)n2nc(N)nc2n1 | 110% (inactive)
CC(CN)[C@@H]1CC[C@]2(CO)CC[C@]3(C)[C@H](CC[C@@H]4[C@@]5(C)CCC(NCCO)C(C)(C)[C@@H]5CC[C@]43C)[C@@H]12 (stereo partly specified) | 77.5% (inactive)
COc1cccc(C(=O)Nc2cccc(NC(=O)c3ccccn3)c2)c1 | 87.4% (inactive)
Cc1ccc(S(=O)(=O)c2nc(-c3ccccc3)oc2S(C)=O)cc1 (stereo unspecified) | -49% (active)
O=[N+]([O-])c1ccc(Oc2cccc3c(Oc4ccc([N+](=O)[O-])cc4[N+](=O)[O-])cccc23)c([N+](=O)[O-])c1 | 81.7% (inactive)

SMILES | growth
CC1(C)CC(=O)C2=C(C1)OC(C(=O)c1ccccc1)C2c1cccc(Oc2ccccc2)c1 (stereo unspecified) | 5.71% (active)
Cn1cc(-c2nc(-c3c[nH]c4c(Cl)nccc34)cs2)c2ccccc21 | 87.1% (inactive)
CCCCCN(CCCCC)CC(O)c1c(Cl)ccc2ccccc12 (stereo unspecified) | 69% (inactive)
COc1cccc2cc(N(C)c3ncnc4ccccc34)ccc12 | 59.1% (inactive)
CN1C(=O)N(C)C2C1NN=c1s/c(=C\c3ccccc3F)c(=O)n12 (stereo unspecified) | 52.6% (inactive)
C#Cc1ccc(NC(=O)Cc2ccc(/C=C/C(=O)c3nccn3C)cc2)cc1 | 69.2% (inactive)
O=C1C2C(c3cccs3)C=C(c3ccc(Cl)cc3)N2C(=S)N1c1ccccc1 (stereo unspecified) | 100% (inactive)
Cc1cc2nc(C(Cl)Cl)nc(-c3ccccc3)n2n1 | 61.7% (inactive)
O=C(NS(=O)(=O)c1ccccc1)n1cc(-c2ccncc2)c(-c2cc(O)cc(Cl)c2)n1 | 90.1% (inactive)
CCOC(=O)c1cc(C(=O)c2cc(OC)cc(OC)c2)n2ncccc12 | 32.9% (inactive)
CC1=C2[C@@H](CC1)[C@]1(C)O[C@@](C(C)C)(C[C@H]1OC(=O)CO)[C@H]2OC(=O)CCCc1ccccc1 | 25.3% (inactive)
O=C1/C(=C/c2cccc(Br)c2)COc2ccc(O)c(O)c21 | -14.3% (active)
Nc1nc(N)c2c(n1)NC(c1cccc(Nc3ccnc4cc(C(F)(F)F)ccc34)c1)CC(c1ccc(Cl)cc1)=N2 (stereo unspecified) | 73.7% (inactive)
COc1ccc2c(c1)c(-c1nc(-c3cn(C)c4ccncc34)cs1)cn2C | 95.7% (inactive)
Cc1[nH]c(C(=O)Nc2ccc(C(N)=O)cc2OC(C)C)c(Cl)c1Cl | 74.9% (inactive)
COc1cc2nc3cc([N+](=O)[O-])ccc3c(NCCCNCCO)c2cc1OC | -30.1% (active)
CC1OC(C(=O)N2CCN(CCO)CC2)CC1COC1CCCCC1 (stereo unspecified) | 94.6% [50 µM] (inactive)
CC(C)(C)CC(C)(C)Nc1c(-c2c(O)c3ccccc3oc2=O)nc2sccn12 | 84.8% (inactive)
